Test [1] concerns the target Sphingosine kinase 1 (Homo sapiens) (UniProt Q9NYA1). The settings on record: at 1 µM.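 Further: mean SPHK1 inhibition value reported from the GSK PKIS kinase panel screen.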
Test [2] concerns the target T1, Sphingosine kinase 2 (Homo sapiens) (UniProt Q9NRA0).
T1 sequence (whole entry): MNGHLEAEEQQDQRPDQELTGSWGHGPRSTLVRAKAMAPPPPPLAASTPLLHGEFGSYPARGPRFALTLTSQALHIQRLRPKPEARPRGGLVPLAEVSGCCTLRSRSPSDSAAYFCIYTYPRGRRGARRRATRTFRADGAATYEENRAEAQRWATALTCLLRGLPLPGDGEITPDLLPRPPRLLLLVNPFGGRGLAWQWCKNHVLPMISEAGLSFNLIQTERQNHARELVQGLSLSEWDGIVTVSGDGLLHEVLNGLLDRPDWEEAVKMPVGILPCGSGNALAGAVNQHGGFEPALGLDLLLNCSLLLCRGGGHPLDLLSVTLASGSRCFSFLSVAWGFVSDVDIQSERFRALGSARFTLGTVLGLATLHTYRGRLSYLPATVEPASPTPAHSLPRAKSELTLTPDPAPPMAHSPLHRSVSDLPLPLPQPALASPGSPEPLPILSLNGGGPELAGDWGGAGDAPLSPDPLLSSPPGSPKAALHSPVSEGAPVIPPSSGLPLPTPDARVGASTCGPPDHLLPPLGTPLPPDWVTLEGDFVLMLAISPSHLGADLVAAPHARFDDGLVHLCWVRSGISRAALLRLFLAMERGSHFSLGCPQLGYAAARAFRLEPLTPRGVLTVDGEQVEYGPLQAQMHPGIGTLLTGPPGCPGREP
Particulars: at 0.1 µM.

Test [3] has as its target T1, Sphingosine kinase 2 (Homo sapiens). Particulars: at 1 µM.
Test [4] has as its target Casein kinase II subunit alpha (Homo sapiens) (UniProt P68400). The settings on record: at 0.1 µM.
Test [5] shares this target. Particulars: at 1 µM.
The target of test [6] is T2, Inhibitor of nuclear factor kappa-B kinase subunit alpha (Homo sapiens) (UniProt O15111).
T2 sequence (whole entry): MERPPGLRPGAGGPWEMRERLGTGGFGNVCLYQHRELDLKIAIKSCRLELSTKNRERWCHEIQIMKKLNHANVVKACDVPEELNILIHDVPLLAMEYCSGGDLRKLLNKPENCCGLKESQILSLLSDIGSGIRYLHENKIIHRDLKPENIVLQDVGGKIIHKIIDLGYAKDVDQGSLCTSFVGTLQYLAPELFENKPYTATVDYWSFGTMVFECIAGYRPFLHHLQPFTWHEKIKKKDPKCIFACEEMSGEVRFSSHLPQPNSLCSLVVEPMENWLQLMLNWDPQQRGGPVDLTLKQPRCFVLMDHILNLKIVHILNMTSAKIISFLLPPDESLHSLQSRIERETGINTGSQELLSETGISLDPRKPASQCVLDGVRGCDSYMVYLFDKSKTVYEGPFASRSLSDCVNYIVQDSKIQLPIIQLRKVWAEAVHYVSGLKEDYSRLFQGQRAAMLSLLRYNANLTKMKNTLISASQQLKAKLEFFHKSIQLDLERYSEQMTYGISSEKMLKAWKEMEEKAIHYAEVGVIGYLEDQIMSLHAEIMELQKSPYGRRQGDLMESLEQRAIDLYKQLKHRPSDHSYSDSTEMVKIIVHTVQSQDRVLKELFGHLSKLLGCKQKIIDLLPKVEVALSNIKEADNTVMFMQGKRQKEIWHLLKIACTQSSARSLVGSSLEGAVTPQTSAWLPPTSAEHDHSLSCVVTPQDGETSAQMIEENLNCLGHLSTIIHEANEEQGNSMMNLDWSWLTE
Particulars: at 0.1 µM.

Test [7] addresses T2, Inhibitor of nuclear factor kappa-B kinase subunit alpha (Homo sapiens). The settings on record: at 1 µM.
Test [8] has as its target T3, Inhibitor of nuclear factor kappa-B kinase subunit beta (Homo sapiens) (UniProt O14920).
T3 sequence (whole entry): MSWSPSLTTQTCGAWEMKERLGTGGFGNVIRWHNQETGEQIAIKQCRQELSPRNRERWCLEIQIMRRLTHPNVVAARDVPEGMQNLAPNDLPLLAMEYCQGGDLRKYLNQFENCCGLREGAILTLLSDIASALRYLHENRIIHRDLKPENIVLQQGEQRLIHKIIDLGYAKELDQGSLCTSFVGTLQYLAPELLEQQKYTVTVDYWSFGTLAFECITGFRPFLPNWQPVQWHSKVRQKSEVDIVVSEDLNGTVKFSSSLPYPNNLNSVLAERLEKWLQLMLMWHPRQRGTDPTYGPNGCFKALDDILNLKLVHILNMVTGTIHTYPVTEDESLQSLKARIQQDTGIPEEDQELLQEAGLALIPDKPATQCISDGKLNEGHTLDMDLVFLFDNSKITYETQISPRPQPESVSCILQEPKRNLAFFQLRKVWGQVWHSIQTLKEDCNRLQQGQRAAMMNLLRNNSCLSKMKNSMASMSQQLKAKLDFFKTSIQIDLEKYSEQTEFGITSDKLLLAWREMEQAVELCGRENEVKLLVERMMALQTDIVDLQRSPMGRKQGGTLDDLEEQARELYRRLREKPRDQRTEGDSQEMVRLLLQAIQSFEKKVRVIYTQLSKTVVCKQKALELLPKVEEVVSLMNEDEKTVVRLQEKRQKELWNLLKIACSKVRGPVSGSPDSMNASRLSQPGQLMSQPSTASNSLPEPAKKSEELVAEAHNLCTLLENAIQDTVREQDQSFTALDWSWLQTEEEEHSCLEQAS
The settings on record: at 0.1 µM.

The target in test [9] is T3, Inhibitor of nuclear factor kappa-B kinase subunit beta (Homo sapiens). The settings on record: at 1 µM.
Test [10] has as its target T4, Inhibitor of nuclear factor kappa-B kinase subunit epsilon (Homo sapiens) (UniProt Q14164).
T4 sequence (whole entry): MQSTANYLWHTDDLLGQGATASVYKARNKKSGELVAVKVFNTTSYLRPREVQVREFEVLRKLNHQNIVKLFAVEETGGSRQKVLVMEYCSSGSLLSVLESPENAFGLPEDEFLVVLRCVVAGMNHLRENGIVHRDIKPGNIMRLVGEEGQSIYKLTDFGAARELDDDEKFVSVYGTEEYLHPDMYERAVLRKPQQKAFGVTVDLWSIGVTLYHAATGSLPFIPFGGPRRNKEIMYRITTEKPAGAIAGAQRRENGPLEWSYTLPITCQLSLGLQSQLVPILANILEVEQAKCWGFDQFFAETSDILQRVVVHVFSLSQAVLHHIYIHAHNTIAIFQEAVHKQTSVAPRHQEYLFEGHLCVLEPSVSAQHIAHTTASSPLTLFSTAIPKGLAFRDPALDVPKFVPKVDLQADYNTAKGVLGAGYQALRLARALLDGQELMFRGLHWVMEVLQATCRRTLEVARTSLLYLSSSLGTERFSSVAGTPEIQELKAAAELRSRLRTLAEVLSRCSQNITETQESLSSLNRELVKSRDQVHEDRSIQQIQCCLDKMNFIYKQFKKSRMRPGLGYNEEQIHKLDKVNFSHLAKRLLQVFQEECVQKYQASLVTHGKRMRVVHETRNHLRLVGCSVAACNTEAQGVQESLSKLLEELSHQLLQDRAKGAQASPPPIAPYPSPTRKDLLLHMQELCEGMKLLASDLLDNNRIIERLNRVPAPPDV
Particulars: at 0.1 µM.

Test [11] deals with T4, Inhibitor of nuclear factor kappa-B kinase subunit epsilon (Homo sapiens). Particulars: at 1 µM.
For test [12], the target named is T5, Serine/threonine-protein kinase Nek1 (Homo sapiens) (UniProt Q96PY6).
T5 sequence (whole entry): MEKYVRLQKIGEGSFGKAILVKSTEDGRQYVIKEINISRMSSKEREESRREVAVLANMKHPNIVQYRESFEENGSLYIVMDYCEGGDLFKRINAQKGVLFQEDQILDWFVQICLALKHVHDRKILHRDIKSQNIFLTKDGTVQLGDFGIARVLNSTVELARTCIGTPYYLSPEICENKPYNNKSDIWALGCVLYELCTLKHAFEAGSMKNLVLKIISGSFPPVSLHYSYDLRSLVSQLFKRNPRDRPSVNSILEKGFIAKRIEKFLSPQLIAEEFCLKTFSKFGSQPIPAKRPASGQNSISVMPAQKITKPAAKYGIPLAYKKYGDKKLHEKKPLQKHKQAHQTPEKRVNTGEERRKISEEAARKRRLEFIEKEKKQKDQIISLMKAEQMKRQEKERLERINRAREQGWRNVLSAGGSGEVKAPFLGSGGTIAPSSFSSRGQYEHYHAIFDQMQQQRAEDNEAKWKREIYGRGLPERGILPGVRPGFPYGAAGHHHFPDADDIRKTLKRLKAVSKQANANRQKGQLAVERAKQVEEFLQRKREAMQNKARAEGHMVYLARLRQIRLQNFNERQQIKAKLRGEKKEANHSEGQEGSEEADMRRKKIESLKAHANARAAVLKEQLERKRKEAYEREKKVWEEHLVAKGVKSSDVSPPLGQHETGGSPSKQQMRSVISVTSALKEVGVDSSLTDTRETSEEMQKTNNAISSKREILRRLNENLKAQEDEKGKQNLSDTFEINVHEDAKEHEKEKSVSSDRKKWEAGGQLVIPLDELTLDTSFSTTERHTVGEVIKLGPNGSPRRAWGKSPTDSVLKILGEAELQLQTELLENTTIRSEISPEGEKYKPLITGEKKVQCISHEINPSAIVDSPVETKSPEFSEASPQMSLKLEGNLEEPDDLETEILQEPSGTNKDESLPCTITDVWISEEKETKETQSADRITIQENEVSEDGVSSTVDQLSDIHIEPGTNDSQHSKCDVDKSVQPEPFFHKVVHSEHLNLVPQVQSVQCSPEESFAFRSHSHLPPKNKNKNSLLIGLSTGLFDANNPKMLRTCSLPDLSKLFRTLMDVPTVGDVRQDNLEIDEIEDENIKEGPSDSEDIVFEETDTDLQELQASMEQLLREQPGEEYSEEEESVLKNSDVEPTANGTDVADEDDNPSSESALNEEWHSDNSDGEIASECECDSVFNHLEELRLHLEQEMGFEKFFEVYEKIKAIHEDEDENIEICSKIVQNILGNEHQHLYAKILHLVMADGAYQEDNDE
The settings on record: at 0.1 µM.

In test [13] the target is T5, Serine/threonine-protein kinase Nek1 (Homo sapiens). Particulars: at 1 µM.
The target in test [14] is T6, Serine/threonine-protein kinase Nek2 (Homo sapiens) (UniProt P51955).
T6 sequence (whole entry): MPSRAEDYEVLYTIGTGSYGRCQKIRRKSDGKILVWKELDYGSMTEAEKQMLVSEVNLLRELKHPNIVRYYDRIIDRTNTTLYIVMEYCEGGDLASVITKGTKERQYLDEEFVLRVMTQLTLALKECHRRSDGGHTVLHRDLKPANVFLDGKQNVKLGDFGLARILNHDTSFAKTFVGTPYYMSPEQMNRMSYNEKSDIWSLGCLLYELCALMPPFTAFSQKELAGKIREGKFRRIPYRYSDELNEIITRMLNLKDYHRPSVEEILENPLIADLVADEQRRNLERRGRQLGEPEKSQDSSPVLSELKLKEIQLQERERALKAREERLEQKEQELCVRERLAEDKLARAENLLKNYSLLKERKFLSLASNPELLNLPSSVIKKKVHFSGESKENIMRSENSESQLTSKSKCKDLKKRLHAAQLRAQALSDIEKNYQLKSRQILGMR
The settings on record: at 0.1 µM.

Test [15] concerns the target T6, Serine/threonine-protein kinase Nek2 (Homo sapiens). Particulars: at 1 µM.
Test [16] concerns the target Serine/threonine-protein kinase Nek6 (Homo sapiens) (UniProt Q9HC98). Particulars: at 0.1 µM.
The target is the same in test [17]. Particulars: at 1 µM.
Test [18] addresses Serine/threonine-protein kinase Nek7 (Homo sapiens) (UniProt Q8TDX7). Particulars: at 0.1 µM.
For test [19] the target is unchanged. The settings on record: at 1 µM.
For test [20], the target named is T7, Serine/threonine-protein kinase Nek9 (Homo sapiens) (UniProt Q8TD19).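 Further: reported value is the mean percent inhibition of NEK9.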
T7 sequence (whole entry): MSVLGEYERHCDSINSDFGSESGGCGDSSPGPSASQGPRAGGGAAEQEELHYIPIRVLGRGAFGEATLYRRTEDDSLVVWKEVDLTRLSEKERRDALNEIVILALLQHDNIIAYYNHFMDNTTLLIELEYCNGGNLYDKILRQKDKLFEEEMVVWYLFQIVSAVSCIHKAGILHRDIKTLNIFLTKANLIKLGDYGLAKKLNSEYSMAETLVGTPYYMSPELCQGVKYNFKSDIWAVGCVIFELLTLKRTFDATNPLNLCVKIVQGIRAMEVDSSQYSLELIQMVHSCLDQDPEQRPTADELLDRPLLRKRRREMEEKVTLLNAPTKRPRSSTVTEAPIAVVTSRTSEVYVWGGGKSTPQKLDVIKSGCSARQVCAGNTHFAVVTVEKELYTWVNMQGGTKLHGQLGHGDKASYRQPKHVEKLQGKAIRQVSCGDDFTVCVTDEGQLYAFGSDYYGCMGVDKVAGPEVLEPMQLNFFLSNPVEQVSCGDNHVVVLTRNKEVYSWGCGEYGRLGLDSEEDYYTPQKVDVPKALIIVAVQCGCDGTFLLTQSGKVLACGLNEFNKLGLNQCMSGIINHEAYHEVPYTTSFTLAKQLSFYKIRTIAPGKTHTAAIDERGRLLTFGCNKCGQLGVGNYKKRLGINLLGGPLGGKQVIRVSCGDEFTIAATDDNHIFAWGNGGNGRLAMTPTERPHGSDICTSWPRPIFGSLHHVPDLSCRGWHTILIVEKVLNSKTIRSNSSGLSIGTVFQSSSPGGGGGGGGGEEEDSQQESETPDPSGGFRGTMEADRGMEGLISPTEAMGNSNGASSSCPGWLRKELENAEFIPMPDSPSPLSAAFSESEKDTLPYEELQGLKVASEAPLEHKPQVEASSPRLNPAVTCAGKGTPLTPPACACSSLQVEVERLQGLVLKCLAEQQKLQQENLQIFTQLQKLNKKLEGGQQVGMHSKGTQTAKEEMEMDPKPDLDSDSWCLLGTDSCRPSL
The settings on record: at 0.1 µM.

SMILES strings stand for the structures.

The values that follow come from ChEMBL document CHEMBL1961873, “Compounds: GSK PKIS; Assays: Nanosyn kinase panel” (2012).

For orientation: inhibition means the drop in the measured response relative to a control, in per cent.

Sequence of Casein kinase II subunit alpha (Homo sapiens) (P68400 whole entry, looked up): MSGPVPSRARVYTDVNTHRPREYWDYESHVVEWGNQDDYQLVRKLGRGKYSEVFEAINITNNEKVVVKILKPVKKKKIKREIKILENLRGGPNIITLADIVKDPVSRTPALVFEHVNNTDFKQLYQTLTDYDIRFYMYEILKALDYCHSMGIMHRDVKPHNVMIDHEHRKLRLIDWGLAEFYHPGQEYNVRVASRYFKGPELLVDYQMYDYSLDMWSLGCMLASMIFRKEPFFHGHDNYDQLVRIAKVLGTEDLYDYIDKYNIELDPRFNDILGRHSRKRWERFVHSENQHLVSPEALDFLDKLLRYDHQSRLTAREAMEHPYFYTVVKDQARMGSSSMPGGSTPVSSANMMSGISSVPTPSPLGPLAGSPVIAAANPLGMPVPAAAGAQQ
Sequence of Serine/threonine-protein kinase Nek6 (Homo sapiens) (Q9HC98 whole entry): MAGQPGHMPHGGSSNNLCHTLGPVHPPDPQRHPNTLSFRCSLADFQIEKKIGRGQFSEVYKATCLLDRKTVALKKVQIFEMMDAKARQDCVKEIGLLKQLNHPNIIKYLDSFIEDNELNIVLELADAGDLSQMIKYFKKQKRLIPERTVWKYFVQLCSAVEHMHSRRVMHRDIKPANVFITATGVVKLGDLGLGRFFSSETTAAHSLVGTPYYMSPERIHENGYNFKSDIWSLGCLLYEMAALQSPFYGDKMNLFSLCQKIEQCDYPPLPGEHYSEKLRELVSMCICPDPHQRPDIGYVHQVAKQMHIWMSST
Sequence of Serine/threonine-protein kinase Nek7 (Homo sapiens) (Q8TDX7 whole entry, looked up): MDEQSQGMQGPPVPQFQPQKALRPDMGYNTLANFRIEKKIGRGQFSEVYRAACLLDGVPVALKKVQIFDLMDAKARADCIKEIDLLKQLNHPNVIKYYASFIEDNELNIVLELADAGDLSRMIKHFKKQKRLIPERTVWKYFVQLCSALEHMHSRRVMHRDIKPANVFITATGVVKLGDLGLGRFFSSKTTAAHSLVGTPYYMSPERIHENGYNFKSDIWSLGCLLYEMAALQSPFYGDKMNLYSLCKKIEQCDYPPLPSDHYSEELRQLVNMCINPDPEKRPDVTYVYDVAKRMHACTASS
Sequence of Sphingosine kinase 1 (Homo sapiens) (Q9NYA1 whole entry): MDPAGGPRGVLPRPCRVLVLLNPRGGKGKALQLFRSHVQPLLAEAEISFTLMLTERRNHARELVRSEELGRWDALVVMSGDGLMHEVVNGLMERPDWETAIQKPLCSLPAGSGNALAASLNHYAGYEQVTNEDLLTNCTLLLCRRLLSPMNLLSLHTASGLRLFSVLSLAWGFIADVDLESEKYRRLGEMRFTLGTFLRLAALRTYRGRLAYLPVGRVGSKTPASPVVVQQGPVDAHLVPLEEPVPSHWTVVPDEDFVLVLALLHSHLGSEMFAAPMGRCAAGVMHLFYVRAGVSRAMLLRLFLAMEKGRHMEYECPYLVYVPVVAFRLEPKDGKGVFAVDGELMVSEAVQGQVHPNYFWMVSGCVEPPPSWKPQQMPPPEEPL

Take `N#Cc1c(NC(=O)c2ccc(F)cc2)sc2c1CCCC2`: the inhibition in [1] is -1.09%; in test [2] it was 0.33%; in test [3], 0%; in test [4], 0.61%; in [5], 1.89%; in [6], 5.73%. The inhibition turned out to be 4.51% in test [7]; 1.94% in test [8]; 4.15% in test [9]; 2.43% in [10]; 3.72% in test [11]; 9.69% in test [12]. Also, the inhibition turned out to be 3.09% in test [13]; 2.18% in test [14]; 1.31% in [15]; 2.27% in test [16]; 2.25% in test [17]; 2.7% in test [18]. For the same compound, the inhibition stood at 2.46% in test [19] and 3.12% in test [20].
